SENP6 inh: blocks the human protease SENP6; Q9GZR1; Recombinant SENP6 catalytic domain, aminoluciferin luminescence; inhibition, % at 10 µM; 330,000 compounds, 1.8% hits; AID 2599;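 active = inhibition above about 50% at the single tested dose, limit read from the data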;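 also: plate controls were DMSO wells with enzyme for no effect and DMSO wells lacking enzyme for full effect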
Target sequence (Q9GZR1 628-1112 limits assumed): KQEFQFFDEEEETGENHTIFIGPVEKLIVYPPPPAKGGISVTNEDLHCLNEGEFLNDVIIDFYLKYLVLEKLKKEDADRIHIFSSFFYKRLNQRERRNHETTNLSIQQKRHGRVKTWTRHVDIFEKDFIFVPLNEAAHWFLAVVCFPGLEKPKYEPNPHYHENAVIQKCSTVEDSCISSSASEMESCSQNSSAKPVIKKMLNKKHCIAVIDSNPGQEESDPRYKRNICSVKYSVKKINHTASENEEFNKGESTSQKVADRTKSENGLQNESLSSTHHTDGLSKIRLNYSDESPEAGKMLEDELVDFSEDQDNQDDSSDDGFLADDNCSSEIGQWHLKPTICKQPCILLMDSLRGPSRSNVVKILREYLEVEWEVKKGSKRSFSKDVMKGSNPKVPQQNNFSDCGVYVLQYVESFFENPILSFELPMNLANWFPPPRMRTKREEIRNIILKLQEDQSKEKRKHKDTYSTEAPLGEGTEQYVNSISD
TRAIL sens C8: sensitizes caspase-8 expressing cells to TRAIL. NB7+C8 cells + TRAIL, ATPlite viability luminescence. inhibition (viability loss, TRAIL sensitization), % at 10 µM. 360,000 compounds, 1% hits;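 active = compounds causing at least 50% loss of cell viability in the single-dose screen, relative to plate controls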
PPC-1+TRAIL kill: compounds killing PPC-1 cancer cells with TRAIL present (potentiator screen, no TRAIL-free arm) | PPC-1 cells + TRAIL, ATPLite viability luminescence | cell killing (% activity), % at 4 µM or 5 µM | 220,000 compounds, 0.41% hits | AID 1443;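 active = cell killing above 50% in the first pass at 4 µM, then a duplicate retest at 5 µM averaging 50% or more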;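 also: plate controls were cells with TRAIL plus DMSO for no effect and medium-only wells lacking cells for full effect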
SENP7 inh: SENP7 protease inhibition | Q9BQF6 | recombinant SENP7, Z-RLRGG-aminoluciferin luminescence, 40 min | inhibition, % at 5 µM | 330,000 compounds, 1.5% hits;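 active = inhibition above about 50% at the single test dose, limit read from the data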;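 also: plate controls were DMSO with enzyme for no effect and no enzyme buffer wells for full effect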
SENP8 block-1: blocks the human protease SENP8; Q96LD8; 330,000 compounds, 1.2% hits; AID 2540; purified SENP8, Z-RLRGG-aminoluciferin cleavage, luminescence; inhibition, % at 10 µM; in the data active = inhibition above about 50%
Target sequence (Q96LD8 whole entry, looked up): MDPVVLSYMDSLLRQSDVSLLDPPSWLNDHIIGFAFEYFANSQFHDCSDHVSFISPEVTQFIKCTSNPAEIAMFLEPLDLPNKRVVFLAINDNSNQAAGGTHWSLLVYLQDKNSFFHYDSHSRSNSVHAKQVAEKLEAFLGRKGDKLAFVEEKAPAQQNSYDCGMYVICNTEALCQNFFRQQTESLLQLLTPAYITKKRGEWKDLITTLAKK
SENP8 block-2: inhibitors of human SENP8 protease. Q96LD8. recombinant SENP8, Nedd8 substrate fluorescence. inhibition, % at 20 µM. 360,000 compounds, 0.64% hits. AID 602440; in the data active = inhibition mostly above about 40%, no sharp cut-off; inactive = mostly below about 27%
PPC1 cytotox: PPC-1 cell cytotoxicity; shares compounds with PPC-1+TRAIL kill; PPC-1 viability, ATPlite luminescence, overnight; AID 1447; 1,200 compounds, 50% hits; cytotoxicity, % at 5 µM;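 active = reconfirmed compounds whose average cytotoxicity reaches 50% or more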;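 also: 0% = DMSO-treated cells and 100% = wells holding medium but no cells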
SENP8 confirm: human SENP8 inhibition, confirmed; inhibition, % at 12.5 µM; shares compounds with SENP7 inh; 6,200 compounds, 40% hits; Recombinant SENP8, Z-RLRGG-aminoluciferin luminescence, 60 min;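 active = mean inhibition across replicates above about 50%, limit read from the data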
SENP6 conf: confirmation of human SENP6 protease inhibitors; shares compounds with SENP7 inh; recombinant SENP6, Z-RLRGG-aminoluciferin luminescence; inhibition, % at 12.5 µM; 6,200 compounds, 58% hits
SENP7 conf: confirmation of human SENP7 protease inhibitors; inhibition, % at 12.5 µM; recombinant SENP7, Z-RLRGG-aminoluciferin luminescence, 40 min; shares compounds with SENP7 inh; 6,200 compounds, 69% hits; AID 488917
Casp3 select: inhibits human caspase-3 in SENP selectivity test | shares compounds with SENP7 inh | inhibition, % at 12.5 µM | AID 488918 | 6,200 compounds, 60% hits | purified caspase-3, Z-DEVD-aminoluciferin luminescence, 60 min;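 active = mean inhibition above about 50%, limit read from the data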;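 also: plate controls were enzyme with DMSO for no effect and wells without caspase-3 for full effect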
Luc interf: counter-screen for SENP inhibitors: luminescence interference | shares compounds with SENP7 inh | Pre-incubated SENP8/Z-RLRGG-aminoluciferin, luciferase luminescence interference | inhibition, % at 12.5 µM | 6,200 compounds, 39% hits | AID 488919;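 active = mean inhibition above about 50% when retested at one dose, limit read from the data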;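 also: plate controls were DMSO wells with completed reaction for no effect and substrate without enzyme for full effect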
* = called active by the depositor; · = no result shown. A selection: hits, their analogues and other compounds. The true share with any hit is near 3%.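 The calls were made as follows, unless noted: active = mean inhibition above about 50% in the one-dose retest (limit read from the data); inactive = the rest.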

SMILES	SENP6 inh	TRAIL sens C8	PPC-1+TRAIL kill	SENP7 inh	SENP8 block-1	SENP8 block-2	PPC1 cytotox	others
CCN(CC)CC(=O)Nc1ccc(Cl)cc1C(=O)c1ccccc1	-6.1	2.5	·	0.5	-0.7	27.4	·
COC1CC(OC2CCC3(C)C(CCC4C3CCC3(C)C(C5=CC(=O)OC5)C(OC(C)=O)CC43O)C2)OC(C)C1OC1OC(COC2OC(CO)C(O)C(O)C2O)C(O)C(O)C1O (centres undefined)	·	·	48.1	·	·	·	55.6*
O=C(Nc1ccc(Cl)cc1)Nc1nccs1	68.0*	34.6	0.7	52.1*	24.8	16.0	·	SENP8 confirm=50.5*;SENP6 conf=50.5*;SENP7 conf=76.7*;Casp3 select=39.0;Luc interf=36.9
CC[C@@]1(O)C(=O)OCc2c1cc1n(c2=O)Cc2cc3ccccc3nc2-1	·	·	48.7	·	·	·	·
COc1ccccc1N1CCN(Cc2ccccc2F)CC1	-22.5	-10.4	17.6	-8.3	-4.4	31.5	7.9
CC(=O)OC1C(=O)OCC23CCC4(C)OC4C2OC2CC(OC(=O)C=CC=CC(=O)OCCC1C)C3(C)C21CO1 (centres undefined)	·	64.3*	·	·	·	18.5	·
C=C1C(=O)O[C@@H]2C[C@@H](C)[C@@H]3C=CC(=O)[C@@]3(C)[C@@H](O)[C@H]12	-6.4	77.2*	59.7*	-8.1	4.3	11.9	57.2*
CC(=O)OC[C@]12CCC(C)=C[C@H]1O[C@@H]1[C@H](O)[C@@H](OC(C)=O)[C@@]2(C)[C@]12CO2	10.5	89.4*	64.7*	-0.6	-3.8	34.9	63.4*
NP(=O)(OCC(F)(F)F)Oc1ccc(Cl)cc1 (centres undefined)	-11.7	0.2	3.2	1.7	-15.0	16.6	·
Cn1ccnc1P(=S)(c1nccn1C)N1CCOCC1	-13.2	0.1	7.6	3.4	-4.1	18.3	-8.6
COC(=O)C1C(O)C(C)C(O)C(C)/C=C\C=C(/C)C(=O)Nc2c(C)c(OC(C)=O)c3c(c2O)C(=O)C(C)=C2OCOC(=C23)/C(C)=C/C(C)(O)C(O)C(C)C1O (centres undefined)	3.6	-1.0	6.2	-2.1	-3.0	18.6	·
NC(=S)c1cn(C2OC(CO)C(O)C2O)c2ncnc(N)c12 (centres undefined)	·	67.2*	55.2*	·	·	18.0	54.7*
C=C(CO)CC1CC(O)[C@]2(C)OC3CC4OC5C[C@]6(C)O[C@]7(C)CCC8OC9C[C@]%10(C)OC%11C(C)=CC(=O)OC%11CC%10OC9C[C@@H](C)C8OC7CC6O[C@]5(C)C/C=C\C4OC3CC2O1 (some centres undefined)	-5.4	8.2	7.3	11.7	-5.7	30.7	·
CC(C)C[C@H]1C(=O)N2CCCC2[C@]2(O)O[C@](NC(=O)[C@@H]3C=C4c5cccc6[nH]cc(c56)CC4N(C)C3)(C(C)C)C(=O)N12 (some centres undefined)	54.2*	-10.1	14.4	33.4	42.1	-388.6	·	SENP8 confirm=17.3;SENP6 conf=29.8;SENP7 conf=9.8;Casp3 select=6.3;Luc interf=-2.1
CC(O)C1C=CC=CC(=O)OC2CC3OC4C5OC5(C)CCC4(COC(=O)C4OC4(C)C(O)CO1)C2(C)C31CO1 (centres undefined)	·	60.8*	·	·	·	8.6	·
CCN1/C(=C\C=C\C2=[N+](CC)c3ccccc3C2(C)C)C(C)(C)c2ccccc21	6.7	76.8*	55.2*	16.6	24.6	18.4	60.5*
C=C(C=O)CC1CC(O)[C@]2(C)OC3CC4OC5C[C@]6(C)O[C@]7(C)CCC8OC9C[C@]%10(C)OC%11C(C)=CC(=O)OC%11CC%10OC9C[C@@H](C)C8OC7CC6O[C@]5(C)CC5OC5C4OC3CC2O1 (some centres undefined)	-10.0	96.3*	80.3*	-2.5	-4.7	8.3	78.4*
C[C@@H]1O[C@@H](O[C@H]2C[C@@H](O)[C@]3(CO)[C@H]4[C@H](O)C[C@]5(C)[C@@H](C6COC(=O)C6)CC[C@]5(O)[C@@H]4CC[C@]3(O)C2)[C@H](O)[C@H](O)[C@H]1O (some centres undefined)	9.4	38.9	61.2*	2.2	6.6	6.2	62.8*
CCC(=NCCCn1ccnc1)c1c(O)n(Cc2ccccc2)c(=O)[nH]c1=O	-8.9	-2.4	8.1	4.2	-4.4	12.1	·
Cc1cc(C)n(-c2ccc(NN=C(C#N)C#N)cc2)n1	91.8*	-11.8	16.7	89.7*	90.0*	22.5	·
CC(C)(C)C(=O)O[C@H]1CC[C@@]2(C)C(=CC(=O)C3C2CC[C@]2(C)C(=O)[C@H](O)CC32)C1 (some centres undefined)	-3.7	-11.8	·	5.6	0.1	12.1	·
COCCOC(=O)C1=C(N)Oc2c(c(=O)oc3ccccc23)[C@@]12C(=O)Nc1ccccc12	-3.7	-10.4	20.7	-3.5	3.2	9.8	·
Cc1ccc(C2N(c3ccccn3)C(=O)C3CCCN32)o1 (centres undefined)	-12.1	-2.9	-2.4	-11.3	-5.1	-3.2	·
N#CC(C#N)=NNc1ccc(-n2ccc(C(F)(F)F)n2)cc1	13.0	41.3	1.8	-2.5	5.7	27.4	·
COC(=O)C(C)Oc1cc(C)cc2oc(=O)c3c(c12)CCCC3 (centres undefined)	-3.6	34.0	-0.1	-12.0	-11.2	-211.2	14.8
CC(C)(C)NC(=S)/N=C(\N)N[N+](=O)[O-]	-3.7	-3.8	9.5	3.5	2.8	10.9	·
COC(=O)C1=C(c2ccc(OCc3ccccc3)cc2)C[C@@H]2CC[C@H]1N2C	·	20.5	·	·	·	-19.6	·
CCC1(OC(=O)CN)C(=O)OCc2c1cc1n(c2=O)Cc2cc3ccccc3nc2-1 (centres undefined)	·	30.7	29.9	·	·	-288.9	27.7
C[C@@H]1CN([C@H](C)CO)C(=O)CCCn2nncc2CO[C@H]1CN(C)C(=O)Oc1cccc2ccccc12	·	-24.7	·	·	·	-1.8	·

High-throughput results (PubChem)
